Measured values as given in PubChem BioAssay (NCATS).
Records with an inconclusive call do not appear. A call without a number means that no potency is given here. Calls of active or inactive are those of the source. The call rests on the fitted dose curve; in most records, active means well fitted inhibition curve with a large enough effect; inconclusive means small, poorly fitted or top-dose-only effect; inactive means no such curve, though single readings can be large or run the other way.

What was measured:
[1] = tested on: Zika virus NS2B-NS3 protease (unlinked complex); experiment: Primary screen GU Rhodamine qHTS for Zika virus inhibitors: Unlinked NS2B-NS3 protease assay (AID 1347159); settings: Recombinant ZIKV NS2B-NS3 protease, Rhodamine110 substrate fluorescence; series mostly up to 107 µM; further: nearly all actives have a fitted effect of over 60% in size
Summary of the method: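 Unlinked NS2B/NS3, 25 nM; Rhod110 peptide, 1.5 microM; compounds, up to 114 microM. Reaction run 15 min at RT in 10 mM Tris-HCl pH 8.0, 0.01% Tween 20; kinetic fluorescence change fitted with a 4-parameter Hill model.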

[2] = tested on: Zika virus NS2B-NS3 protease (linked construct); experiment: Primary screen NINDS Rhodamine qHTS for Zika virus inhibitors (AID 1347160); settings: purified NS2B-NS3 protease, Rhodamine110 substrate fluorescence; series mostly up to 57.1 µM; further: nearly all actives have a fitted effect of over 55% in size
Summary of the method: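 Single-chain NS2B-NS3 protease, 25 nM, pH 8.0; compounds preincubated 15 min. Activity: Rhodamine110 release from 1.5 microM substrate over 15 min, room temperature, data fitted to 4-parameter Hill.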
Potency means the concentration at half of the fitted maximal effect.

| SMILES | Potency [1] | Potency [2] |
| --- | --- | --- |
| C/C=C/C=C/C=C/C(=O)O[C@@H]1[C@@H](OC)C2=C(C(=O)N(C(C)C(=O)O)C2)[C@@]2(C)CCCC(C)(C)[C@H]12 (stereo not given in full) | 7.94 µM (active) | 11.2 µM (active) |
| C=C[C@](C)(CC/C=C(\C)C(=O)O)O[C@@H]1OC[C@H](O)[C@H](O)[C@H]1O | 25.1 µM (active) | 12.6 µM (active) |
| CN(NC(=O)CC(=O)NN(C)C(=S)c1ccccc1)C(=S)c1ccccc1 | inactive | inactive |
| CC1=C2C(=O)C=C(CO)[C@@H]2[C@H]2OC(=O)[C@H](C)[C@@H]2[C@@H](O)C1 | inactive | inactive |
| O=C(NN1CCCCC1)c1nn(-c2ccc(Cl)cc2Cl)c(-c2ccc(C#Cc3ccc(C(F)(F)F)cc3)s2)c1CNS(=O)(=O)N1CCCC1 | inactive | inactive |
| CC(=O)NC(CCC(=O)O)C(=O)NCCc1ccc(O)cc1 (stereo not given) | inactive | inactive |
| C=C1CC[C@@H]2[C@](C)(CC[C@H](O)[C@@]2(C)CCC=C(C)C)[C@@H]1Cc1c[nH]c2ccccc12 | inactive | inactive |
| CC(=O)O[C@@H]1[C@H](O[C@@H]2OC[C@](O)(CO)[C@H]2O)[C@@H](O[C@@H]2O[C@@H](C)[C@H](O)[C@@H](O)[C@H]2O)[C@H](OC(=O)[C@]23CCC(C)(C)C[C@H]2C2=CCC4[C@@]5(C)C[C@H](O)[C@H](O[C@@H]6O[C@H](C(=O)O)[C@@H](O)[C@H](O)[C@H]6O)[C@@](C)(C(=O)O)C5CC[C@@]4(C)[C@]2(C)CC3)O[C@@H]1C (stereo not given in full) | inactive | inactive |
| C=C1CC2C3(C)C(O)CC(=O)C(C)(C)C3C(OC(C)=O)C(OC(C)=O)C2(C)C2C(=O)OC(C)(C(=O)OC)C(=O)C12C (stereo not given) | inactive | inactive |
| COc1cc(O[C@@H]2O[C@H](CO)[C@@H](O)[C@H](O)[C@H]2O)c(CCC(=O)OC[C@H]2O[C@@H](Oc3cc(OC)c(C4OC(=O)C(C)(O)C4O)cc3CCC(=O)O)[C@H](O)[C@@H](O)[C@@H]2O)cc1C1OC(=O)C(C)(O)C1O (stereo not given in full) | inactive | inactive |
| C[C@@H]1CCC2C(C)(C)[C@H](O)CC[C@]2(C)[C@@]12Cc1c(O)cc3c(c1O2)CN(CCO)C3=O (stereo not given in full) | inactive | inactive |
| CCC(C)C(=O)O[C@@H]1[C@@H](O)[C@@H](O[C@H]2O[C@H](CO)[C@@H](O)[C@H](O)[C@H]2O)O[C@H](CO)[C@H]1O (stereo not given in full) | inactive | inactive |
| COc1ccccc1-n1c(SCC(=O)Nc2nc3ccc(C)cc3s2)nc2c(c1=O)SCC2 | inactive | inactive |
| CCOC(=O)[C@H](CCc1ccccc1)N[C@@H](C)C(=O)N1C2CCCCC2C[C@H]1C(=O)O (stereo not given in full) | inactive | inactive |
| Cc1cc(N2CCCCC2)nc2ccccc12 | inactive | inactive |
| CC(=O)N1c2ccccc2C2(O)CC3C(=O)NC(CC(C)C)C(=O)N3C12 (stereo not given) | inactive | inactive |
| CC(=O)c1c(C)cc(O[C@@H]2O[C@H](CO)[C@@H](O)[C@H](O)[C@H]2O)cc1O | inactive | inactive |
| Cc1nn(C)c2c1C(c1ccc(C(F)(F)F)cc1)C(C#N)=C(N)O2 (stereo not given) | inactive | inactive |
| OC[C@H]1O[C@@H](OCCc2ccc(O)cc2)[C@H](O)[C@@H](O)[C@@H]1O | inactive | inactive |
| CO[C@@]12CC3[C@@H]([C@@H](O)[C@@H](OC(C)=O)C4[C@](C)(COC(C)=O)CCC[C@]34C)[C@@H](C)C1=CC(=O)O2 (stereo not given in full) | inactive | inactive |

| SMILES | Potency [1] | Potency [2] |
| --- | --- | --- |
| C=C1C2=CC(O)C(C)C1(C)CC/C(C)=C/CCC1(C)OC1C2=O (stereo not given) | inactive | inactive |
| O=C1NC(Cc2ccc(O)cc2)C(=O)N2CCCC12 (stereo not given) | inactive | inactive |
| O=C(c1ccc(C#Cc2cccc(F)c2)cn1)N1CC2CC2C1 (stereo not given) | inactive | inactive |
| COc1cc(/C=C/C(=O)O[C@H]2[C@H](OC(=O)/C=C/c3cc(OC)c(O)c(OC)c3)O[C@H](CO[C@@H]3O[C@H](CO)[C@@H](O)[C@H](O)[C@H]3O)[C@@H](O)[C@@H]2O)ccc1O | inactive | inactive |
| OC[C@H]1O[C@@H](n2cnc3c2NC=NC[C@H]3O)C[C@@H]1O | inactive | inactive |
| O=C1[C@H](O[C@@H]2O[C@H](CO)[C@@H](O)[C@H](O)[C@H]2O)Oc2ccccc2N1O | inactive | inactive |
| NCc1c[nH]c(=S)n1C1CCc2c(F)cc(F)cc2C1 (stereo not given) | inactive | inactive |
| CC1CCC(=O)CC(O)C(O)CC(=O)O1 (stereo not given) | inactive | inactive |
| C=C1C[C@]23C[C@H]1CC[C@H]2[C@]1(C)CCC[C@@]2(CO)C(=O)O[C@H]([C@H]21)[C@@H]3O | inactive | inactive |
| CC1CCC2(C)C(CC(O)C(O)C23CO3)C1(C)CCC1=CC(=O)OC1O (stereo not given) | inactive | inactive |
| C[C@@H]1C(=O)O[C@H]2CC34[C@H]5C[C@@H](C(C)(C)C)C36[C@@H](OC(=O)[C@@H]6O)OC4(C(=O)O5)[C@]21O (stereo not given in full) | inactive | inactive |
| COC(=O)C1=CO[C@@H](O[C@@H]2O[C@H](CO[C@@H]3O[C@H](COC(=O)/C=C/c4ccc(O)cc4)[C@@H](O)[C@H](O)[C@H]3O)[C@@H](O)[C@H](O)[C@H]2O)[C@@H]2C(CO)=CC[C@H]12 | inactive | inactive |
| C=CC1(C)CC(O)C2(CCC3C(C)(C(=O)O)CCCC3(C)C2=O)C1 (stereo not given) | inactive | inactive |
| O=C1Nc2ccc(O)cc2O[C@H]1O[C@@H]1O[C@H](CO)[C@@H](O)[C@H](O)[C@H]1O | inactive | inactive |
| CC1(C)C(=O)N2c3ccccc3[C@]3(CC(n4cnc5ccccc5c4=O)C(=O)O3)[C@H]2N1O (stereo not given in full) | inactive | inactive |
| CCC[C@@H]1C[C@@H](C(=O)N[C@@H]([C@H]2O[C@H](SC)[C@H](OP(=O)(O)O)[C@@H](O)[C@H]2O)[C@H](C)Cl)N(C)C1 | inactive | inactive |
| C[C@@H]1CC[C@H]2C(C)(C)[C@H](O)[C@H](O)C[C@]2(C)[C@@]12Cc1c(O)cc3c(c1O2)CNC3=O | inactive | inactive |
| C=C[C@H]1[C@H](O[C@@H]2O[C@H](CO)[C@@H](O)[C@H](O)[C@H]2O)OC=C(C(=O)OC)[C@H]1C[C@@H]1N[C@H](C(=O)O)Cc2c1[nH]c1ccccc21 | inactive | inactive |
| COc1ccc(C(=O)O[C@H]2CC(C)=CC[C@@]3(C)[C@@H](OC(C)=O)C[C@@](O)(C(C)C)[C@H]23)cc1 | inactive | inactive |
| C[C@@H]1O[C@@H](O[C@H]2[C@H](O[C@H]3CC[C@@]4(C)C(CC[C@]5(C)C4CC=C4[C@@H]6CC(C)(C)CC[C@]6(C(=O)O)CC[C@]45C)[C@]3(C)CO)OC[C@H](O)[C@@H]2O)[C@H](O)[C@H](O[C@@H]2OC[C@@H](O)[C@H](O)[C@H]2O)[C@H]1O (stereo not given in full) | inactive | inactive |

| SMILES | Potency [1] | Potency [2] |
| --- | --- | --- |
| C[C@@H]1CC[C@]2(C(=O)O[C@@H]3O[C@H](CO)[C@@H](O)[C@H](O)[C@H]3O)CC[C@]3(C)C(=CCC4[C@@]5(C)C[C@@H](O)[C@H](O)C(C)(C)C5CC[C@]43C)C2[C@]1(C)O (stereo not given in full) | inactive | inactive |
| CC1=C2CC3OC3(C)CCC3OC3(C)CC2OC1=O (stereo not given) | inactive | inactive |
| CON(C)C(=O)N1N=C(c2cc(F)ccc2F)S[C@@]1(CCCN)c1ccccc1 | inactive | inactive |
| COC(=O)C1=CO[C@@H](O[C@@H]2O[C@H](CO)[C@@H](O)[C@H](O)[C@H]2O)[C@@H]2[C@@H](C(=O)OC)[C@@H](O)C(O)[C@H]12 (stereo not given in full) | inactive | inactive |
| CCNC(=O)CCC/C=C\C[C@@H]1[C@@H](/C=C/C(O)CCc2ccccc2)[C@@H](O)C[C@@H]1O (stereo not given in full) | inactive | inactive |
| COC(=O)[C@@]1(O)C=CC[C@@H]2[C@@]3(C)C[C@@H](c4ccoc4)OC(=O)[C@H]3CC[C@]21C | inactive | inactive |
| Cc1c(N2C(=O)c3ccc(C(=O)O)cc3C2=O)c(=O)n(-c2ccccc2)n1C | inactive | inactive |
| CCC(C)(O)C(O)C(=O)OCc1ccc(O[C@@H]2O[C@H](CO)[C@@H](O)[C@H](O)[C@H]2O)c(OC)c1 (stereo not given in full) | inactive | inactive |
| COC12CC3C(C(C)C1=CC(=O)O2)C(O)C(OC(C)=O)C1C(C)(C)C(OC(C)=O)CCC31C (stereo not given) | inactive | inactive |
| CCC(NC(=O)CC(NC(=O)C(CO)NC(=O)C(CC)NC(=O)c1ccc[nH]1)c1ccccc1)C(=O)O (stereo not given) | inactive | inactive |
| COc1c2c(c(C)c3c1C(=O)OC3)OC1(C)CC(O)C3(O)C(C)(C)OC(=O)CCC3(C)C1C2 (stereo not given) | inactive | inactive |
| NC1CCC(N[C@@H]2C[C@H]2c2ccccc2)CC1 (stereo not given in full) | inactive | inactive |
| O=c1ccn([C@@H]2O[C@H](CO)[C@@H](O)[C@H]2O)c(=O)[nH]1 | inactive | inactive |
| C/C=C(\C)C(=O)OC[C@H]1O[C@H](O[C@H]2O[C@H](CO)[C@@H](OC(=O)/C(C)=C/C)[C@H](O)[C@H]2O[C@@H]2O[C@H](CO)[C@@H](O)[C@H](O)[C@H]2O)[C@H](O[C@@H]2O[C@H](CO)[C@@H](O)[C@H](O)[C@H]2O)[C@@H](O)[C@@H]1O | inactive | inactive |
| O=S(=O)(NC1CCNCC1)c1cc(S(=O)(=O)c2ccccc2)ccc1C(F)(F)F | inactive | inactive |
| C[C@@H]1C[C@H]2[C@@H]3CCC4=CC(=O)C=C[C@]4(C)[C@@]3(F)[C@@H](O)C[C@]2(C)[C@@]1(O)C(=O)COP(=O)(O)O | inactive | inactive |
| CNC(=O)Nc1ccc(OC)c(NC(=O)NC(=O)c2cc(F)c(F)cc2Cl)c1 | inactive | inactive |
| CCOC(=O)c1ccc(N(C)c2csc(-c3ccccc3)n2)cc1 | inactive | inactive |
| C=C1[C@@H]2CC[C@@]3(C)[C@H](c4ccoc4)OC(=O)C[C@]13O[C@H]1CC(=O)C(C)(C)[C@H](CC(=O)OC)[C@]12C | inactive | inactive |
| CC1=CC(=O)CC(C)(CO[C@@H]2O[C@H](CO)[C@@H](O)[C@H](O)[C@H]2O)C1(O)/C=C/C(C)=C/C(=O)O (stereo not given in full) | inactive | inactive |
